The panel holds about 83,000 compounds, 20% with a hit somewhere; the sample as a whole holds those more often.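 Note: values are percent growth. 100 is the growth of untreated cells, values between 100 and 0 indicate rising inhibition; between -100 and 0 indicates cell death.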 The source made the active and inactive calls. The calls were made as follows: active = growth percent below 10; inactive = the rest.

In the first test the test system is SK-OV-3 ovarian. In words: NCI-60 one-dose screen, 48 h (100 = growth as untreated, 0 = no growth, -100 = all killed). To be noted: 10 µM unless noted.
Consider `CCOC(=O)c1c(C)[nH]c2ccc(O)cc12`, for which the growth was 99.2% (inactive).

In the case of `CCC1CCCCN1C(=S)N/N=C(\C)c1ccccn1` (configuration not stated), the growth was 8.27% (active). Regarding `CC(/C=N/NC(N)=S)Cc1ccc(C(C)C)cc1` (configuration not stated), the growth is 85.8% (inactive).

As for `Nc1ccc(C(=O)/C=C/c2ccccc2)cc1`, the growth is 110% (inactive).

On to `Cc1oc2c(C)c3oc(=O)cc(C)c3cc2c1CCl`, for which the growth is 89.1% (inactive). In the case of `O=C(/C(Cl)=N/O)c1ccc(-c2ccccc2)cc1`, the growth is 99.5% (inactive).

For the compound `CC(C)c1ccc(Nc2n[nH]c(=S)s2)cc1`, the growth was 106% (inactive). Turning to `NC(=S)N/N=C\c1nccc2c(N)cccc12`, the growth was 16.6% (inactive).

Regarding `COc1cc2c(c(OC)c1OC)-c1ccc(NCc3ccccc3)c(=O)cc1[C@@H](NC(C)=O)CC2`, the growth is -6.57% (active). With `CCCCCCCCCCCCCCCCSC(=NCC)NCC`, the growth is 72.1% (inactive). Same read-out and setting: the figure for `CN(Cc1ccccc1)c1ccc(SC#N)cc1` is 112% (inactive). On the same count and under the same terms, the figure for `O=[N+]([O-])c1ccc(N2CCN(Cc3ccccc3)CC2)c2c1no[n+]2[O-]` is 58.4% (inactive); for `CCOC(=O)NC(/C=C/c1ccccc1)NC(=O)OCC` it is 90.3% (inactive). Consider `CCCCN(CCCC)CCCCCCCCCCO`, for which the growth was 109% (inactive). Take `S=C1SCN(Cc2cccs2)CN1Cc1cccs1`: the growth is 108% (inactive). Still for that read-out and setting: the figure for `CCOC(=O)/C(=C\c1ccc2ccccc2c1)P(=O)(OCC)OCC` is 113% (inactive); for `Nc1ccc(Oc2ccccc2)c(Cl)c1` it is 91.6% (inactive); for `COc1ccc(C(Cn2ccnc2)Sc2ccc(Cl)c(Cl)c2)cc1` (configuration not stated) it is 86.4% (inactive). On to `O=[N+]([O-])/C(=C/c1ccccc1)c1ccccc1`, for which the growth is 100% (inactive). The same measure, in the same setting: the figure for `CCCCCCC1N=C(N)N=C(N)N1c1cccc(Cl)c1` (configuration not stated) is 45.1% (inactive); for `O=C1C=CC(=O)N1C1CCCCCCCCCCC1` it is 90.6% (inactive); for `Cc1nc(Sc2nc3ccc([N+](=O)[O-])cc3s2)sc1C` it is 39.4% (inactive).

As to `OCCOSCCO`, the growth is 117% (inactive).

For `COc1cc(OC)c(/C=C/c2c3ccccc3cc[n+]2C)c(OC)c1`, the growth is 35% (inactive). Same read-out and setting: next, `CC(C)(C)c1ccc(O)c(Br)c1`: 120% (inactive); `O=C/C=C/c1ccc([N+](=O)[O-])cc1`: 89.5% (inactive). With `COc1ccc2nc3cc(Cl)ccc3c(NCCCCCN3CCCCC3)c2c1`, the growth is -15.2% (active). Same read-out and setting: next, `COc1cc(-c2ccc(-[n+]3nc(-c4ccc([N+](=O)[O-])cc4)nn3-c3ccc([N+](=O)[O-])cc3)c(OC)c2)ccc1-[n+]1nc(-c2ccc([N+](=O)[O-])cc2)nn1-c1ccc([N+](=O)[O-])cc1`: 47.1% (inactive); `O=C1C=CC(=O)N1c1cc(Cl)c(Cl)cc1Cl`: 91.6% (inactive); `Nc1cccc2cccc([N+](=O)[O-])c12`: 103% (inactive). Turning to `CCc1cnc2ccccc2c1/C=C/c1ccc(N(C)C)cc1`, the growth is 38.5% (inactive).

Turning to `O=[N+]([O-])c1ccc(C2N(Cc3ccc(Cl)cc3)CCN2Cc2ccc(Cl)cc2)cc1`, the growth was 90.1% (inactive). Same read-out and setting: next, `Oc1ccc2c(c1)CCc1ccccc1-2`: 105% (inactive); `COc1cc(/C=C2\SC(=S)N(/C=C/c3nc4ccccc4[nH]c3=O)C2=O)cc(OC)c1OC`: 76.3% (inactive); `CC(C)(C)CC(C)(C)c1ccc(OCCOCCSC(=N)N)cc1`: 55.9% (inactive).

In a further test the test system is IGROV1 ovarian. The test is described as above. To be noted: 10 µM unless noted.
`CCOC(=O)c1c(C)[nH]c2ccc(O)cc12`: the growth was 103% (inactive). `CCC1CCCCN1C(=S)N/N=C(\C)c1ccccn1` (configuration not stated): the growth was 2.61% (active). `CC(/C=N/NC(N)=S)Cc1ccc(C(C)C)cc1` (configuration not stated): the growth is 25.7% (inactive).

As for `Nc1ccc(C(=O)/C=C/c2ccccc2)cc1`, the growth was 90.4% (inactive). Turning to `Cc1oc2c(C)c3oc(=O)cc(C)c3cc2c1CCl`, the growth was 94.3% (inactive).

Take `O=C(/C(Cl)=N/O)c1ccc(-c2ccccc2)cc1`: the growth is 71.8% (inactive). On the same count and under the same terms, next, `CC(C)c1ccc(Nc2n[nH]c(=S)s2)cc1`: 106% (inactive); `NC(=S)N/N=C\c1nccc2c(N)cccc12`: 10.9% (inactive); `COc1cc2c(c(OC)c1OC)-c1ccc(NCc3ccccc3)c(=O)cc1[C@@H](NC(C)=O)CC2`: -15.6% (active). Still for that read-out and setting: the figure for `CCCCCCCCCCCCCCCCSC(=NCC)NCC` is -89.3% (active).

With `CN(Cc1ccccc1)c1ccc(SC#N)cc1`, the growth is 98.8% (inactive).

Consider `CC(=O)Nc1ccc(C(=O)CCl)cc1`, for which the growth is 93.2% (inactive). Same read-out and setting: next, `O=[N+]([O-])c1ccc(N2CCN(Cc3ccccc3)CC2)c2c1no[n+]2[O-]`: -42% (active); `CCOC(=O)NC(/C=C/c1ccccc1)NC(=O)OCC`: 106% (inactive).

Consider `CCCCN(CCCC)CCCCCCCCCCO`, for which the growth was 94% (inactive).

With `S=C1SCN(Cc2cccs2)CN1Cc1cccs1`, the growth was 106% (inactive). Turning to `CCOC(=O)/C(=C\c1ccc2ccccc2c1)P(=O)(OCC)OCC`, the growth is 56% (inactive). `Nc1ccc(Oc2ccccc2)c(Cl)c1`: the growth is 112% (inactive).

As for `COc1ccc(C(Cn2ccnc2)Sc2ccc(Cl)c(Cl)c2)cc1` (configuration not stated), the growth was 59.3% (inactive). Same read-out and setting: the figure for `O=[N+]([O-])/C(=C/c1ccccc1)c1ccccc1` is 104% (inactive); for `CCCCCCC1N=C(N)N=C(N)N1c1cccc(Cl)c1` (configuration not stated) it is 58% (inactive); for `O=C1C=CC(=O)N1C1CCCCCCCCCCC1` it is 80.3% (inactive).

Take `Cc1nc(Sc2nc3ccc([N+](=O)[O-])cc3s2)sc1C`: the growth was 32% (inactive).

For `Fc1ccc(NCCS)cc1`, the growth is 104% (inactive). On the same count and under the same terms, next, `OCCOSCCO`: 112% (inactive). With `COc1cc(OC)c(/C=C/c2c3ccccc3cc[n+]2C)c(OC)c1`, the growth is 13.2% (inactive).

Consider `CC(C)(C)c1ccc(O)c(Br)c1`, for which the growth was 111% (inactive).

Take `O=C/C=C/c1ccc([N+](=O)[O-])cc1`: the growth was 101% (inactive). On the same count and under the same terms, the figure for `COc1ccc2nc3cc(Cl)ccc3c(NCCCCCN3CCCCC3)c2c1` is 5.24% (active). Still for that read-out and setting: next, `COc1cc(-c2ccc(-[n+]3nc(-c4ccc([N+](=O)[O-])cc4)nn3-c3ccc([N+](=O)[O-])cc3)c(OC)c2)ccc1-[n+]1nc(-c2ccc([N+](=O)[O-])cc2)nn1-c1ccc([N+](=O)[O-])cc1`: 24.5% (inactive); `O=C1C=CC(=O)N1c1cc(Cl)c(Cl)cc1Cl`: 93.7% (inactive). Regarding `Nc1cccc2cccc([N+](=O)[O-])c12`, the growth was 118% (inactive).

As to `CCc1cnc2ccccc2c1/C=C/c1ccc(N(C)C)cc1`, the growth is 42% (inactive). The same measure, in the same setting: next, `O=[N+]([O-])c1ccc(C2N(Cc3ccc(Cl)cc3)CCN2Cc2ccc(Cl)cc2)cc1`: 85.9% (inactive). As for `Oc1ccc2c(c1)CCc1ccccc1-2`, the growth is 116% (inactive).

In the case of `COc1cc(/C=C2\SC(=S)N(/C=C/c3nc4ccccc4[nH]c3=O)C2=O)cc(OC)c1OC`, the growth was 89.8% (inactive). Consider `CC(C)(C)CC(C)(C)c1ccc(OCCOCCSC(=N)N)cc1`, for which the growth is 54.9% (inactive).

The record behind these values is PubChem BioAssay (NCI).
